Assay [1] deals with Glucocorticoid receptor (Homo sapiens) (UniProt P04150). The assay can be described thus: GR-GFP Redistribution (AID 450;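 active = compounds whose dose series gives a full or clear partial fitted curve of increased nuclear translocation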; note: potency is the fitted concentration of half-maximal effect). To be noted: U2OS GR-GFP nuclear translocation, laser cytometry, 2 h.
Assay [2] has the same target. The assay can be described thus: GR-EFC Redistribution (AID 451; calls by dose curve; note: potency is the fitted concentration of half-maximal effect). Particulars: CHO-K1 GR-EFC translocation, beta-gal luminescence, 2 h. The gist of the method: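 CHO-K1 cells stably expressing nuclear-localized β-gal enzyme acceptor and GR fused C-terminally to the enzyme donor fragment; ligand-driven nuclear translocation restores β-gal by complementation. Compounds titrated up to 46 uM final, 2 h at 37 °C; luminescence read.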

Assay [3] concerns the target Mitogen-activated protein kinase 10 (Mus musculus) (UniProt Q61831). Nature of the assay: JNK3 AlphaScreen Assay (AID 530; active = well fitted curve in either direction with a large enough effect, not every such curve was filed as active;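 note: kinase came from lysate of stimulated human HepG2 cells; signal reports phosphorylation of biotinylated GST-cJun 1-79 at Ser73 with 10 µM ATP; % is set by controls: 0 for no effect and ±100 for the full control effect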). The method, boiled down:
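Phosphorylation of biotinylated GST-cJun(1-79) at Ser73 is measured by AlphaScreen proximity luminescence. Enzyme is JNK3 in HepG2 lysates activated with interleukin-1beta and tumor necrosis factor alpha; ATP is 10 uM final.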

The target in assay [4] is 3',5'-cyclic-AMP phosphodiesterase 4B (Homo sapiens) (UniProt Q07343). The assay can be described thus: qHTS Assay for Inhibitors of PDE-IV (AID 607; active = well fitted activation curve with a large enough effect in the main read-out, with a control signal flat, not every such curve was filed as active; note: % of control where 0% means no effect). The method, boiled down:
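HEK293 ACTOne cells with CNG channel (1000/well), endogenous PDE4; membrane potential dye, compounds up to 22.9 uM final. Fluorescence Ex 535/Em 590; RO 20-1724 (100 uM final) as reference.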

Assay [5] in a line: qHTS Assay for Lipid Storage Modulators (AID 1519; calls by dose curve). Particulars: Drosophila S3 cells, BODIPY lipid droplet/cell ratio, laser cytometry, cells loaded with oleic acid; for activity change, negative = inhibition: at 57.5 µM (top of the series). The method, boiled down: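 Cells seeded at 5,000 per well were treated with compounds over a concentration series and loaded with oleic acid (400 uM, as added). Lipid droplet fluorescence (488 nm excitation, 500-530 nm channel) was read by laser-scanning cytometry and normalized to 20 uM Triacsin C.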

In assay [6] the target is Dual specificity protein kinase CLK4 (Homo sapiens) (UniProt Q9HAZ1). Nature of the assay: qHTS Assay for Inhibitors of CDC-like Kinase 4 (Kinase-Glo Assay) (AID 1770). Note: potency is the fitted concentration of half-maximal effect; nearly all actives have a fitted effect of over 65% in size. The method, boiled down: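 Luminescent ATP-depletion read-out (Kinase-Glo) after 4.5 h room-temperature reaction of Clk4 (25 nM final) with RS peptide (100 uM) and ATP (1 uM), pH 7.5 Tris buffer with MgCl2 and DTT.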

In assay [7] the target is Ubiquitin carboxyl-terminal hydrolase 1 (Homo sapiens) (UniProt O94782). The assay can be described thus: Inhibitors of USP1/UAF1: Pilot qHTS (AID 504865).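 Note: rhodamine fluorescence freed from ubiquitin-rhodamine substrate followed over time; top concentration of the series differs between compounds; % is set by controls: 0 for no effect and ±100 for the full control effect; nearly all actives have a fitted effect of over 35% in size.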 The method, boiled down:
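Deubiquitinase activity followed as kinetic rhodamine fluorescence release from 150 nM Ub-Rho. 1 nM USP1/UAF1 with compound, after 15 min room-temperature preincubation, in HEPES pH 7.8 buffer containing TCEP, EDTA, BSA and Tween-20.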

For assay [8], the target named is Lysosomal acid glucosylceramidase (Homo sapiens) (UniProt P04062). Nature of the assay: Glucocerebrosidase-p2 (AID 348; in the data active = potency below about 10 µM; note: potency is the fitted concentration of half-maximal effect). Particulars: purified GBA, blue fluorogenic substrate, 40 min. The method, boiled down:
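Normal human glucocerebrosidase (0.2 nM) with blue fluorogenic substrate (80 uM final) in citrate/phosphate pH 5.9 with 10mM sodium taurocholate, 0.01% tween-20; 40 min RT, NaOH/glycine stop; fluorescence Ex 365/Em 440; AC50 from a titration from 0.6 nM upwards.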

Assay [9] in a line: AP1 Signaling Pathway (AID 357; active = well fitted curve in either direction with a large enough effect, not every such curve was filed as active;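 note: ME-180 reporter cells stimulated with EGF at its EC50 level; % is set by controls: 0 for no effect and ±100 for the full control effect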). Particulars: ME-180 AP-1-bla reporter, EGF-induced, beta-lactamase ratio, 5 h; at 7.69 µM (top of the series) unless noted. The method, boiled down:
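Beta-lactamase reporter under AP-1 response element, ME-180 background. Stimulus: EC50 EGF. Compound exposure 5 h, 37 °C. Detection: CCF4, 2.5 h RT, 460/530 nm. Values: AC50 from titration.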

Assay [10] addresses Cytochrome P450 1A2 (Homo sapiens) (UniProt P05177). Nature of the assay: p450-cyp1a2 (AID 410; calls by dose curve; note: potency is the fitted concentration of half-maximal effect;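 for activity change, negative = inhibition: -100% = full effect of reference inhibitor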). The method, boiled down:
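Luminescent demethylation readout: Luciferin-ME (100uM, equal to Km) turned over by 20nM CYP1A2 for 60 min at room temperature after NADPH regeneration addition, following 10 min compound preincubation. Normalization used 57 uM furafylline as full inhibition.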

The nature of assay [11]: NFAT Signaling Pathway (AID 444; active = well fitted curve in either direction with a large enough effect, not every such curve was filed as active;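 note: carbachol stimulus at about its EC50 of 1 µM final; % is set by controls: 0 for no effect and ±100 for the full control effect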). To be noted: Jurkat NFAT-bla M1, carbachol, beta-lactamase ratio, 5 h; at 7.69 µM (top of the series) unless noted. The gist of the method: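 Jurkat cells carrying an NFAT-driven β-lactamase reporter and co-transfected muscarinic M1 receptor were treated with compound plus carbachol (1 uM final, an EC50 level) for 5 h at 37 °C. CCF4 loading followed for 1 h at RT; 460/530 nm ratio gave %activity.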

Assay [12] can be described thus: Stat Signaling Pathway (AID 446; active = well fitted curve in either direction with a large enough effect, not every such curve was filed as active;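 note: ME-180 cervical cancer cells given 40 pM IL-6 alongside compound; SIE-controlled beta-lactamase reporter measured as 460/530 nm FRET emission ratio; % is set by controls: 0 for no effect and ±100 for the full control effect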). To be noted: ME-180 (cervical carcinoma) SIE beta-lactamase reporter, IL-6 stimulated, 5 h; at 7.69 µM (top of the series) unless noted. The gist of the method:
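Normalization used AC90 stimulation (300 pM IL-6) and AC90 inhibition (125 nM pan-JAK inhibitor at 40 pM IL-6). The underlying signal is SIE-driven beta-lactamase in ME-180 cells after 5 h IL-6 exposure with compound.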

The target in assay [13] is Cytochrome P450 3A4 (Homo sapiens) (UniProt P08684). Nature of the assay: qHTS Assay for Activators of Cytochrome P450 3A4 (AID 885). Note: nearly all actives have a fitted effect of over 65% in size. The method, boiled down: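 Human CYP3A4 dealkylates Luciferin-PPXE to luciferin, which luciferase detection converts to light. Substrate was at its KM (25uM), buffer 200mM KPO4, reaction 60 min at RT.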
Assay [14] shares this target. The assay can be described thus: qHTS Assay for Inhibitors and Substrates of Cytochrome P450 3A4 (AID 884). Note: potency is the fitted concentration of half-maximal effect; nearly all actives have a fitted effect of over 50% in size. The method, boiled down: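 Luminescent readout of luciferin produced by CYP3A4 (20 nM) dealkylation of Luciferin-PPXE, 25 uM (its KM). NADPH-driven reaction ran 60 min at RT after 10 min compound preincubation; data scaled to 57 uM ketoconazole as 100% inhibition.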

Assay [15] concerns the target Cytochrome P450 2C19 (Homo sapiens) (UniProt P33261). Nature of the assay: qHTS Assay for Inhibitors and Substrates of Cytochrome P450 2C19 (AID 899). Note: potency is the fitted concentration of half-maximal effect; nearly all actives have a fitted effect of over 60% in size. The method, boiled down: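 In 50mM KPO4, the reaction held 5nM enzyme and KM-level (10uM) Luciferin-H EGE; it ran 60 min at 37C after NADPH regeneration and a 10 min compound preincubation. Luminescence values were scaled to 57uM ketoconazole as complete inhibition.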

Assay [16] addresses Dual specificity protein kinase CLK4 (Homo sapiens) (UniProt Q9HAZ1). The assay can be described thus: qHTS Assay for Inhibitors of CDC-like Kinase 4 (ADP-Glo Assay) (AID 1771). Note: potency is the fitted concentration of half-maximal effect; nearly all actives have a fitted effect of over 70% in size. The gist of the method: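 ADP production was read by ADP-Glo luminescence after residual ATP depletion, following 1 h room-temperature reaction of 25 nM Clk4, 1 uM ATP and 100 uM RS peptide with MgCl2, EGTA, DTT and Triton X-100.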

Setting [17] is: measured here: cell count channel max response.
The mark [18] stands for this setting: measured here: lipid channel max response.

Results filed as inconclusive are left out. Active and inactive are the calls of the source. Unless noted, calls come from the whole dose curve; as a rule, active = well fitted curve in the direction sought with a large enough effect; inconclusive = small, poorly fitted or top-dose-only effect, or another doubt; inactive = no such curve, though single readings can be large; an effect the other way counts as inactive or inconclusive.

Sequence of Cytochrome P450 3A4 (Homo sapiens) (P08684 whole entry, looked up): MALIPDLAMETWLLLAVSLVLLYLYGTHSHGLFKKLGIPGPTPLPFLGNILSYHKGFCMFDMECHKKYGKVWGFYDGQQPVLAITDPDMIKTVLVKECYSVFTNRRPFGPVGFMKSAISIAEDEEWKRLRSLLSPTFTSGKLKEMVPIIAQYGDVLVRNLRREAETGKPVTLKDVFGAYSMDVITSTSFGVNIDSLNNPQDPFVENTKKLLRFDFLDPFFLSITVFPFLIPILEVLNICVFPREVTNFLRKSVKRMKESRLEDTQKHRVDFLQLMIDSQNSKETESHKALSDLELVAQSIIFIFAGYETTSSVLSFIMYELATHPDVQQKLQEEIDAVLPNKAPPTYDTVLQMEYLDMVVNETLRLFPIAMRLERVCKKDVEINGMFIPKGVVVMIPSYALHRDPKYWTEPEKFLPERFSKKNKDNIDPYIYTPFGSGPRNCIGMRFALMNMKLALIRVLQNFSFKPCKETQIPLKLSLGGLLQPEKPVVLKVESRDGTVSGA
Sequence of Glucocorticoid receptor (Homo sapiens) (P04150 whole entry, looked up, the tested form may be a part): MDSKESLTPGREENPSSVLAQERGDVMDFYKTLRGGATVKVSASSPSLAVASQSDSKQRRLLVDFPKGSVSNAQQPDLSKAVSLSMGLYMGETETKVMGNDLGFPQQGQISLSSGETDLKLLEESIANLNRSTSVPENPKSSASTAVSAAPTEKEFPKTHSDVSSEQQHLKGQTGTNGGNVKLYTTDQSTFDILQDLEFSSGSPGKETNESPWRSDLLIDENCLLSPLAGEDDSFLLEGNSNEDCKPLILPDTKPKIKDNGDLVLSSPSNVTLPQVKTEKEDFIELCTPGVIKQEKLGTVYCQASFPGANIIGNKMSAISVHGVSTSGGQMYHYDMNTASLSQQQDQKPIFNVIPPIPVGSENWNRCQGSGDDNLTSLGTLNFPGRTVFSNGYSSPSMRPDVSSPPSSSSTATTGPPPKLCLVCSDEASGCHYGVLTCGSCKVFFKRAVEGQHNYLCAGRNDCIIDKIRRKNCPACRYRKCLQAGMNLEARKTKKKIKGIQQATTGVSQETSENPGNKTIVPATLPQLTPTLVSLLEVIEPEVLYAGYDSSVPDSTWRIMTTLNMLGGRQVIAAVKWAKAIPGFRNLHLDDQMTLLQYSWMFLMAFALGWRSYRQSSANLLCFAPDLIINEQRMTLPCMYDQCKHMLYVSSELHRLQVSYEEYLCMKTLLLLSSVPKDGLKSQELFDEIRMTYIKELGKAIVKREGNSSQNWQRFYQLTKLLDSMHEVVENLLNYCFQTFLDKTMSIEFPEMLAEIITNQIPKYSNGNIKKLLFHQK
Sequence of Dual specificity protein kinase CLK4 (Homo sapiens) (Q9HAZ1 whole entry, looked up): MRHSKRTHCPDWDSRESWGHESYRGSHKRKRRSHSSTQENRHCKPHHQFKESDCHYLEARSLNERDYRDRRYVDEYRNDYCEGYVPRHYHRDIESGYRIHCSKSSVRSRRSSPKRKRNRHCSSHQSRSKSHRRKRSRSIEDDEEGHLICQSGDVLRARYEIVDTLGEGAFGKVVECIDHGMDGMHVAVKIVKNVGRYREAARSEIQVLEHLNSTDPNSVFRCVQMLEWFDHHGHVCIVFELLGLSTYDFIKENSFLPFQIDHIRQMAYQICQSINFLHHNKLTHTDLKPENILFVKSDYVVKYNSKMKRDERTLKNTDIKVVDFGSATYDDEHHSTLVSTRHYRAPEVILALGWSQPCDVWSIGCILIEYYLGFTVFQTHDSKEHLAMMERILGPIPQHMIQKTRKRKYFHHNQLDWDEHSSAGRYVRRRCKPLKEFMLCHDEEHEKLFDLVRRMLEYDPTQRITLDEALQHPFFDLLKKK
Sequence of Cytochrome P450 1A2 (Homo sapiens) (P05177 whole entry, looked up): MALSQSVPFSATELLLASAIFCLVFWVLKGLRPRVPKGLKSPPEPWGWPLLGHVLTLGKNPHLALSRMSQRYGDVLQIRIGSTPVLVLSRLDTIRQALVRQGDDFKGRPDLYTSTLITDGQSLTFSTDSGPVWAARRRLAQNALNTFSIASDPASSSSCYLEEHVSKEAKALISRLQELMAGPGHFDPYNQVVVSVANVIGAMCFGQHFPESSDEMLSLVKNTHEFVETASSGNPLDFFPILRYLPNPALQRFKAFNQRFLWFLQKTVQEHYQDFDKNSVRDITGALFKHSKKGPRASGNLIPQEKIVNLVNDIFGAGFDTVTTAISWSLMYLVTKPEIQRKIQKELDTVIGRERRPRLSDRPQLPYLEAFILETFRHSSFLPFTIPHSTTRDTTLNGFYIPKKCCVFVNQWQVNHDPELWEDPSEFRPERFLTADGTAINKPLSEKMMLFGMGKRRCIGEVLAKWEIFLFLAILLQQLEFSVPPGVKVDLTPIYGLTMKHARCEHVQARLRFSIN
Sequence of Lysosomal acid glucosylceramidase (Homo sapiens) (P04062 whole entry, looked up): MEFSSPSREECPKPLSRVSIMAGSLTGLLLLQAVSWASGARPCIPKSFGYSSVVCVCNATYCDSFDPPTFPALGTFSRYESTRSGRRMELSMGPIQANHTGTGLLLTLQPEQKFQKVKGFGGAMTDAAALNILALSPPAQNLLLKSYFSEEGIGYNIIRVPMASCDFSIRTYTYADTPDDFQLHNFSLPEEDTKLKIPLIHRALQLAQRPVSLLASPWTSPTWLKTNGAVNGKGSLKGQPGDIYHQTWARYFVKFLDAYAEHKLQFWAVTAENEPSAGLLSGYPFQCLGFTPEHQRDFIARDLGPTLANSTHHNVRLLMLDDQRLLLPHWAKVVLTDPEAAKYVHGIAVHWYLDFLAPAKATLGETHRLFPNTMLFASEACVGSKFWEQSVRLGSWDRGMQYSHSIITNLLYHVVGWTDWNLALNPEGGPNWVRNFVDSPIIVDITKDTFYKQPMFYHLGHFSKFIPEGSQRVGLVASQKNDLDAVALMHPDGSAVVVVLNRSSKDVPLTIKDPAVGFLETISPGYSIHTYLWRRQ
Sequence of Ubiquitin carboxyl-terminal hydrolase 1 (Homo sapiens) (O94782 whole entry, looked up): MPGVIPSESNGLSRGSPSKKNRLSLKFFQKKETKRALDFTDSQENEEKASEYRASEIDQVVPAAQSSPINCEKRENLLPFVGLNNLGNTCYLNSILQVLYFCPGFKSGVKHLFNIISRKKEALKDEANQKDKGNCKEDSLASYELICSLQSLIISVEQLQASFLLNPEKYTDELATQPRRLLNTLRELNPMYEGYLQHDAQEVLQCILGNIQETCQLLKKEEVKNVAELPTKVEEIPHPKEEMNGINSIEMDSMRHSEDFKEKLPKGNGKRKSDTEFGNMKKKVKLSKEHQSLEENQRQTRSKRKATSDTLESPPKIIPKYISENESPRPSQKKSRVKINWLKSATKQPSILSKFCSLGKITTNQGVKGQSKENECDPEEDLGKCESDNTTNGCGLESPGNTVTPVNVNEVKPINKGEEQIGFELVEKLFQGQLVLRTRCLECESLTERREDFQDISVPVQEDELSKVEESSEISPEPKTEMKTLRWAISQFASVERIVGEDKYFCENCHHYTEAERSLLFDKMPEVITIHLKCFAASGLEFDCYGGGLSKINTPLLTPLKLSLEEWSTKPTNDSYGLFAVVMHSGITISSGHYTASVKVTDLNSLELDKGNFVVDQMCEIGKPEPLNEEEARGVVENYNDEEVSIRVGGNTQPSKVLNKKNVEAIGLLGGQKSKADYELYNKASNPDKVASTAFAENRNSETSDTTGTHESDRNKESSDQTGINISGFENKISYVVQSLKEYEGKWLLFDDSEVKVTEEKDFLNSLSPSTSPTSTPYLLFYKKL
Sequence of 3',5'-cyclic-AMP phosphodiesterase 4B (Homo sapiens) (Q07343 whole entry, looked up): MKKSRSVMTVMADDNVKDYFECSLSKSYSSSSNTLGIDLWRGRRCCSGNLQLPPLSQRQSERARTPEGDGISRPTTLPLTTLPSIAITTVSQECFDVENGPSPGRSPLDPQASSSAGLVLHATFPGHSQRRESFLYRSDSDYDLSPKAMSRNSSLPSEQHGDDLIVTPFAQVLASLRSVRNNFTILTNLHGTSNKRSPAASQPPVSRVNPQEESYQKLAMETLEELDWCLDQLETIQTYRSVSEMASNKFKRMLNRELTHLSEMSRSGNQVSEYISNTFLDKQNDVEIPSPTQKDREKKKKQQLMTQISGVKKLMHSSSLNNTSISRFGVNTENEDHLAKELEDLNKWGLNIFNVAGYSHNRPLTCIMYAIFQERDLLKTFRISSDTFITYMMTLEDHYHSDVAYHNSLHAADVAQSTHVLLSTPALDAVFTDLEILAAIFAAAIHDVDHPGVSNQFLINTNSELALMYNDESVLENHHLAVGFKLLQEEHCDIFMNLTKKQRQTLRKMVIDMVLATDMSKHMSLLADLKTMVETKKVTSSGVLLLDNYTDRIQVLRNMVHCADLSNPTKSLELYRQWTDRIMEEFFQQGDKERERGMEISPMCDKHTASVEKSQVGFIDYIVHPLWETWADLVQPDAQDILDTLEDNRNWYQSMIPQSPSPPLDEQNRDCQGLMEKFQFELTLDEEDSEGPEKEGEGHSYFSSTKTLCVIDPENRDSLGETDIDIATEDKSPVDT
Sequence of Cytochrome P450 2C19 (Homo sapiens) (P33261 whole entry, looked up): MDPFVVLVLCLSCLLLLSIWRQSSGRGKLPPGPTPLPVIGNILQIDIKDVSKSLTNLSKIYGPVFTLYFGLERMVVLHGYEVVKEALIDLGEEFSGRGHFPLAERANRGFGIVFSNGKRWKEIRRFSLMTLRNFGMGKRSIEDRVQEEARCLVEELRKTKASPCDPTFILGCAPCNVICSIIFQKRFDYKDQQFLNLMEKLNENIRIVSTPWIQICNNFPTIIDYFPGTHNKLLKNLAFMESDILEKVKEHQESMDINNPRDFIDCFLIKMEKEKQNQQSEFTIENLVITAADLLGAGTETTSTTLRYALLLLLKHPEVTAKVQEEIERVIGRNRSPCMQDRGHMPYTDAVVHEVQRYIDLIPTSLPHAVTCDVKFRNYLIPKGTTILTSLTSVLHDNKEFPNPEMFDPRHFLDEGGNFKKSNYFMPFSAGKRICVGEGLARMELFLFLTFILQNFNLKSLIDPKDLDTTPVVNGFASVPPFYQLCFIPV

As to `O=c1c(-c2cc(F)cc(F)c2)nc2cnc(N3CCNCC3)nc2n1-c1ccccc1`, the Potency in assay [1] was > 9.22 µM (inactive); in assay [2] it was > 46 µM (inactive); in assay [6], 15.8 µM (active). In assay [3], the result was inactive. Moreover, the Potency entry in assay [4] and in [7] was “inactive” each time. Besides, the activity change, negative = inhibition in assay [5] was 4.01% (inactive). Moreover, the results for the max response in [5] (setting [17]) and in assay [5] (setting [18]) were 3.1% and 4.03%, respectively.

As for `O=C(c1cnccn1)N1CCC[C@@]2(CCN(c3ncccn3)C2)C1`, the Potency in [8] is > 11.4 µM (inactive); in [2], > 46 µM (inactive). Moreover, the activity change, negative = inhibition in assay [9] was -3.69% (inactive); in [11], 7.98% (inactive); in assay [5], 5.72% (inactive). The Potency entry in assay [10], in [4] and in [13] was “inactive” throughout. The activity, negative = inhibition in [12] is -3.83% (inactive). Also, in assay [3], the result was inactive. Also, the max response in assay [5] (setting [17]) is 9.64%; in assay [5] (setting [18]), 19.5%.

As to `CN1CCN(c2ncnc3ccc(-c4ccccc4Cl)cc23)CC1`, the Potency in assay [8] is > 11.4 µM (inactive); in assay [10], 1.58 µM (active); in assay [1], > 46 µM (inactive); in assay [2], > 46 µM (inactive); in assay [14] it was 5.01 µM (active); in [15], 3.98 µM (active). For the same compound, the figures for the Potency in assay [6] and in assay [16] were 25.1 µM (active) and 28.2 µM (active), respectively. Further, the activity change, negative = inhibition in assay [11] is -23.1% (inactive); in [5], -1.72% (inactive). The compound was called inactive in assay [3]. In addition, the Potency entry in assay [13] and in [7] was “inactive” each time. The max response in assay [5] (setting [17]) was 10.9%; in assay [5] (setting [18]), -1.45%.

The values above are taken from PubChem BioAssay (NCATS).
